Screening results from PubChem BioAssay.
TROY signal inh: blocks TROY-dependent signaling in reporter cells | Q293 LMP1-TROYcd NF-kB luciferase reporter, 4 h | inhibition, % at 10 µM | actives 0.98% (n = 360,000) | AID 1347056;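 active = compounds whose plate-normalised and pattern-corrected inhibition of the luciferase reporter signal at the single screening dose is 50% or more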
TWEAK Fn14 block: blocks TWEAK-Fn14 interaction in a reporter cell assay; TWEAK-stimulated Fn14 reporter cells, luciferase luminescence, 8 h; inhibition, % at 10 µM; actives 2% (n = 360,000); in the data active = inhibition above about 50%
LGR2 antag: blocks bursicon-induced cAMP signaling via Drosophila LGR2; HEK293 LGR2, CRE-luciferase, bursicon-stimulated, 4 h; inhibition, % at 9.99 µM; actives 0.35% (n = 380,000);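 active = drop in luminescence signal, shown as inhibition above about 50% in the replicate tests, limit read from the data, passing the limit was not always enough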;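 also: agonist challenge used bursicon conditioned medium at about half maximal strength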
CF NFkB inh: inhibitors of cystic fibrosis induced NF-kB | AID 588850 | KKLEB NF-kB-GFP reporter, PAF-induced, GFP fluorescence overnight | inhibition, % at 5 µM | actives 0.86% (n = 360,000);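 active = at least 50% inhibition at 5 µM, scaled per plate between neutral and stimulator controls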;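 also: PAF is a Pseudomonas aeruginosa culture filtrate used as stimulus; plate controls were PAF-stimulated DMSO wells for no effect and unstimulated DMSO wells for full effect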
KKLEB cytotox: reduces viability of KKLEB cystic fibrosis airway cells | activity change (cytotoxicity), % at 5 µM | actives 0.36% (n = 360,000) | KKLEB CF airway cells viability, ATPlite luminescence, overnight; active compounds read low; cells stimulated with P. aeruginosa culture filtrate | AID 602141;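 active = corrected activity change at or below -50% at 5 µM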
EWS-Fli block: blocks EWS/Fli oncoprotein-driven transcription; inhibition, % at 12.6 µM; actives 0.67% (n = 350,000); A673 NR0B1-luciferase reporter, viability-normalised;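 active = mean inhibition of at least 50% after viability correction, with every replicate also passing that limit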;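 also: firefly luciferase signal divided by Alamar Blue viability fluorescence both relative to DMSO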
* hit, by the source's call; . = no result given. The list is not random: actives were taken first. Their share in the collection is about 2.6%.

SMILES	TROY signal inh	TWEAK Fn14 block	LGR2 antag	CF NFkB inh	KKLEB cytotox	EWS-Fli block
Cc1ccccc1S(=O)(=O)N1CC(=O)N2[C@H](C1)[C@@H](c1ccc(C#CCC3CCCC3)cc1)[C@@H]2CO	.	.	9	.	.	1
CCOc1ccc(S(=O)(=O)N2CCCCC2)cc1NC(=O)Cc1cccc(C(F)(F)F)c1	10	23	14	24	-7	19
O=C(C[C@H]1CC[C@H](NC(=O)CC2CC2)[C@@H](CO)O1)NCc1ccc(Cl)cc1	.	.	-2	.	.	-2
CCNC(=S)Nc1ccc2cn[nH]c2c1	15	5	-3	-2	-1	.
Oc1cccc2c(NC(=S)Nc3ccc(SC(F)F)cc3)cccc12	64*	60*	-18	-9	-20	2
COc1cc(C(=O)NC(=S)N(CCc2ccccc2)CCc2ccccc2)cc(OC)c1OC	70*	38	16	14	-13	.
COc1ccc(S(=O)(=O)Nc2ccc3c(c2)C(=O)N([C@H](C)CO)C[C@H](C)[C@@H](CN(C)Cc2ccc(C(=O)O)cc2)OCCCC[C@H](C)O3)cc1	.	.	-2	.	.	-4
COC(=O)c1ccc(CN2C(=O)NC3(CCCCC3C)C2=O)o1 (stereo unspecified)	.	53*	.	-16	10	.
C[C@@H]1CN([C@H](C)CO)C(=O)c2cc(NS(C)(=O)=O)ccc2O[C@@H](C)CCCCO[C@H]1CN(C)C(=O)Nc1ccc(C(F)(F)F)cc1	.	.	20	.	.	0
COC(=O)c1cc(CSc2nc3ccc(C)cc3[nH]2)oc1C	.	92*	.	6	1	.
C[C@@H]1CN([C@H](C)CO)C(=O)c2cc(-c3ccc(F)cc3)cnc2O[C@@H]1CN(C)C(=O)CN(C)C	.	.	25	.	.	-12
O=C(N/N=C/c1ccccn1)c1sc2ccccc2c1Cl	35	86*	-82	-3	-4	-4
CC=Cc1ccc2n(c1=O)C[C@H]1[C@H](CO)[C@@H](C(=O)N3CCC(Cc4ccccc4)CC3)N(CC)[C@@H]21 (mixture of isomers)	.	.	-6	.	.	-6
C[C@@H]1CCCCO[C@H](CN(C)Cc2ccncc2)[C@@H](C)CN([C@H](C)CO)C(=O)c2cc(NS(=O)(=O)c3ccccc3)ccc2O1	.	.	-6	.	.	2
CCS(=O)(=O)N1CCCCN2[C@H](CO)[C@@H](c3ccc(-c4ccccc4C)cc3)[C@@H]2C1	.	.	5	.	.	6
Cc1nc2sc(-c3ccccc3)cc2c(=O)[nH]1	32	57*	11	4	-26	40
O=C([C@H]1[C@H](CO)[C@H]2Cn3c(ccc(-c4cccc(F)c4)c3=O)[C@H]2N1Cc1cocn1)N1CCCCC1	.	.	-1	.	.	-3
COc1ccc(-c2cc3nc(NCc4ccc(C)cc4C)n(C)c(=O)c3s2)cc1OC	26	76*	-12	30	-22	30
Cc1ccc(S(=O)(=O)Nc2ccc3c(c2)OCCO3)cc1C	80*	87*	26	4	2	30
OCCCNc1cc(-c2ccnc(Nc3cccc(Cl)c3)n2)ccn1	59*	97*	102*	86*	11	-14
O=C(N[C@H]1CC[C@H](CCn2cc(-c3ccc(F)cc3)nn2)O[C@H]1CO)c1cnccn1	.	.	-2	.	.	3
CC(=O)Nc1ccc(/C=C(\C#N)C(=O)NC2CCCCC2C)cc1 (stereo unspecified)	-11	7	-19	-4	-20	8
C[C@@H]1CN([C@@H](C)CO)C(=O)c2cccc(NC(=O)c3nc4ccccc4s3)c2O[C@@H]1CN(C)Cc1ccc(C(F)(F)F)cc1	.	.	14	.	.	14
Cc1ccc(S(=O)(=O)N(C)c2ccc(OCC(=O)Nc3nc(-c4ccccc4)cs3)cc2)cc1	-7	17	26	0	3	.
COC(=O)C[C@H]1C[C@@H]2c3cc(N)ccc3O[C@@H]2[C@H](CO)O1	.	.	.	.	.	-1
CC(C)(C)c1nc(SCC(=O)c2ccccc2)c2ccccc2n1	13	1	-90	20	6	-67
